From ChEMBL document CHEMBL3988442, “University of Dundee, Small-Polar-MMV Screening Library” (2021) come the findings set out here.

For some of these results: Entries with a potency or affinity are not part of this list.

What all share (design): scale not given: direction of the effect not stated beside the values
Assay [1] deals with Protein translocase subunit SecA (Escherichia coli (strain K12)) (UniProt P10408). The assay is described as follows: Assay to Identify E. coli SecA ATPase Inhibitors. The assay is classed as functional. Conditions: 30 µM.
Chain of Protein translocase subunit SecA (Escherichia coli (strain K12)) (P10408 whole entry): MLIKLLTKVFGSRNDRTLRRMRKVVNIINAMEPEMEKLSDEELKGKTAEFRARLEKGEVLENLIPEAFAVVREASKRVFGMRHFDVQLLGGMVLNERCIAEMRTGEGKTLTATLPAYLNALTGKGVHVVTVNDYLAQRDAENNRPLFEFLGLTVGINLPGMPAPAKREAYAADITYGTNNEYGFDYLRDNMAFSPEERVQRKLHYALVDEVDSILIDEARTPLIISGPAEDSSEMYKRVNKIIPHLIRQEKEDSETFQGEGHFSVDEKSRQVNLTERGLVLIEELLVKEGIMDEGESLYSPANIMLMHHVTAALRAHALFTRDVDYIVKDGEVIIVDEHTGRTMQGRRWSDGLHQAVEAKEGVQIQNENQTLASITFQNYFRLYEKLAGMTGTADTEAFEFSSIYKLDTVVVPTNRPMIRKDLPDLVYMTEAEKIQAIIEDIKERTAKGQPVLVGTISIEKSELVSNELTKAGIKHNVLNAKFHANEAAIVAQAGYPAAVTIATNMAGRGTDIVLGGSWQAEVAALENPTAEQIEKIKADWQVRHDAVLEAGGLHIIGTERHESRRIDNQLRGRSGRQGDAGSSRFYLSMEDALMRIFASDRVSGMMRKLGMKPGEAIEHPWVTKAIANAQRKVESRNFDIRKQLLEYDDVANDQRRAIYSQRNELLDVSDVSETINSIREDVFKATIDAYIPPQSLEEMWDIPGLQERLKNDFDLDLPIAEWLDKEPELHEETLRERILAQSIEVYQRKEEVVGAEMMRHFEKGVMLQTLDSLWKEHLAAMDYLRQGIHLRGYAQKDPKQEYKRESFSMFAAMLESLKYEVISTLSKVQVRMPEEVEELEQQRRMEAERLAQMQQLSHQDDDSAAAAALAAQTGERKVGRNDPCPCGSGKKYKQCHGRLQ
For assay [2], the target named is T1, Ubiquitin-activating enzyme e1, putative (Leishmania donovani (strain BPK282A1)) (UniProt E9BSI1).
T1 sequence (whole entry): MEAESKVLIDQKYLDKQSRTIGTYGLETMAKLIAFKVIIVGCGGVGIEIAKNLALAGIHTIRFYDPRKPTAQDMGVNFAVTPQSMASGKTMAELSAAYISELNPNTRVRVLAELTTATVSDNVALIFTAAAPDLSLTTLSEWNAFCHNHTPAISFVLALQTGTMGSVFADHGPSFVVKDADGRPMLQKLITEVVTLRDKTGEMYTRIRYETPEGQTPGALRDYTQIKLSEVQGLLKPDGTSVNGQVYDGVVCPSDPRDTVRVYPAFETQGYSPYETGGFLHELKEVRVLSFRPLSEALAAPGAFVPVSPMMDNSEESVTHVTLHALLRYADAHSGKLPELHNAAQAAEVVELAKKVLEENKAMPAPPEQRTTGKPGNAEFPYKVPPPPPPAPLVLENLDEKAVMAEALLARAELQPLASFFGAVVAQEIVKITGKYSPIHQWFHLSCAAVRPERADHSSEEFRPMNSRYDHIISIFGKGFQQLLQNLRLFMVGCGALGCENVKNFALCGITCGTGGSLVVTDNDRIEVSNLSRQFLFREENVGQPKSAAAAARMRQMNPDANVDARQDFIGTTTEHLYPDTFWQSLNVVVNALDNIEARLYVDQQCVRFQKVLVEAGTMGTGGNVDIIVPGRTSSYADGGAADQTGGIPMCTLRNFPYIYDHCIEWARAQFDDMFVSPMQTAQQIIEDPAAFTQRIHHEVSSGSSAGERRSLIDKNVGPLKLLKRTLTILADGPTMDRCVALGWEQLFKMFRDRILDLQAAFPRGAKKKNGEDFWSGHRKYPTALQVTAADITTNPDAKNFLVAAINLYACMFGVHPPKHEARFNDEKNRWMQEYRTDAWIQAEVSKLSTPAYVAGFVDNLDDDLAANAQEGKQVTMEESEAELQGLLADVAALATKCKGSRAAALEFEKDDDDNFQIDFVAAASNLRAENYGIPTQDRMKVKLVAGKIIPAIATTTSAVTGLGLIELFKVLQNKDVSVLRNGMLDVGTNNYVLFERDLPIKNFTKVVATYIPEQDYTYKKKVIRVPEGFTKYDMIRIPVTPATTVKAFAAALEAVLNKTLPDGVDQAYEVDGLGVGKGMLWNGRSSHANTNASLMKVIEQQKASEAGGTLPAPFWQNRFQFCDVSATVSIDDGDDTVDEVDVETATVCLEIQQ
Nature of the assay: Leishmania donovani Ubiquitin Activating Enzyme (LdE1). The assay is classed as functional. The note with it: 30 µM.

For assay [3], the target named is AMP-activated protein kinase, AMPK (Homo sapiens) (UniProt P54646+O43741+P54619+Q9UGJ0+Q9Y478+Q13131+Q9UGI9). Nature of the assay: AMP-dependent Kinase enzyme assay. An in vitro enzyme assay that detects ADP turnover that is directly proportional to AMPK activity. This uses naive AMPK that is activated during the assay with MK-8722. The assay is classed as functional. The note with it: 30 µM.

In assay [4] the target is Sialic acid-binding Ig-like lectin 9 (Homo sapiens) (UniProt Q9Y336). Nature of the assay: Hs-Siglec9 ALPHAscreen SOP 20170721. Conditions: 10 µM. (Alpha assays give light when donor and acceptor beads are brought close together.)
Chain of Sialic acid-binding Ig-like lectin 9 (Homo sapiens) (Q9Y336 whole entry): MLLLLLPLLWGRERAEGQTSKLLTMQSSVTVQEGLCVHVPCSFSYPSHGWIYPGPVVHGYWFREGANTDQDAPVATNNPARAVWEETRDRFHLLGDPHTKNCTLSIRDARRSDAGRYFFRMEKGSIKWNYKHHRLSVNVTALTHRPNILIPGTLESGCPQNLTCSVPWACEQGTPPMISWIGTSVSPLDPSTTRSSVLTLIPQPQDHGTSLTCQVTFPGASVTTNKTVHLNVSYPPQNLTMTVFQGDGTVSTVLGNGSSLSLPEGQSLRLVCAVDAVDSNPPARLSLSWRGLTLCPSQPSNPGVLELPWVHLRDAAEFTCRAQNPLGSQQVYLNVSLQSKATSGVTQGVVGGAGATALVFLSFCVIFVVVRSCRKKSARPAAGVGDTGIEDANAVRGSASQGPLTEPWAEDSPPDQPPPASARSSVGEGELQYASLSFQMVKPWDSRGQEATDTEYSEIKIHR
Assay [5] concerns Trypanosoma cruzi. The assay is described as follows: Trypanosoma cruzi phosphomannomutase and mannose-1-phosphate guanylyltransferase assay. The assay is classed as functional. Conditions: 10 µM.
Assay [6] has as its target T2, Arginase-2, mitochondrial (Homo sapiens) (UniProt P78540).
T2 sequence (whole entry): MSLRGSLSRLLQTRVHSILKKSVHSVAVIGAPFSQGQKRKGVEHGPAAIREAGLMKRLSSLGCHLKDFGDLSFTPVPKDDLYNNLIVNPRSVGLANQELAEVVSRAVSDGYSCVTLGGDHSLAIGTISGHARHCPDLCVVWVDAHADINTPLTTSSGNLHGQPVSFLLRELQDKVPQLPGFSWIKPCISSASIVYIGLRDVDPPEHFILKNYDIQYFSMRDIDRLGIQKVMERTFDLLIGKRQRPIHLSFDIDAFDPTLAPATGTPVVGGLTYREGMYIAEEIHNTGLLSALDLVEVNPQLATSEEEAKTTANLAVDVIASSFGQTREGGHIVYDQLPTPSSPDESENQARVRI
The assay is described as follows: in vitro enzyme assay to detect the production of urea directly proportional to the activity of Arginase II. Also: in the data most compounds retested in dose-response had high values. The assay is classed as functional. Conditions: 33.3 µM.

Assay [7] concerns the target T3, Proteasome subunit beta (Trypanosoma cruzi) (UniProt O96673).
T3 sequence (whole entry): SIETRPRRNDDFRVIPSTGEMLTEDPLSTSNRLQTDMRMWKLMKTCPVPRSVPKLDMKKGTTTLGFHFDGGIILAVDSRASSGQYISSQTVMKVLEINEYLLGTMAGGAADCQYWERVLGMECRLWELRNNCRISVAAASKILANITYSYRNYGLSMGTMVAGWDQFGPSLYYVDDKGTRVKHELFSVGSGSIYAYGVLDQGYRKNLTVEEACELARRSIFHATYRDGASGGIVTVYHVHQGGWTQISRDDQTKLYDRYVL
Nature of the assay: Trypanosoma cruzi proteasome chymotrypsin-like activity (TcProtChymo) assay. Also: in the data most compounds retested in dose-response had high values. The assay is classed as functional. The note with it: 9.37 µM.

The species entered for assay [8] is Homo sapiens. The assay is described as follows: To identify inhibition of the IFN signalling (Jak-Stat) pathway via expression of an eGFP reporter gene under the control of an IFN-stimulated response element (ISRE) containing MxA promoter. In kind it is functional. Conditions: 30 µM.
For assay [9], the target named is T4, Tyrosyl-tRNA synthetase, putative (Trypanosoma cruzi (strain CL Brener)) (UniProt Q4DSP6).
T4 sequence (whole entry): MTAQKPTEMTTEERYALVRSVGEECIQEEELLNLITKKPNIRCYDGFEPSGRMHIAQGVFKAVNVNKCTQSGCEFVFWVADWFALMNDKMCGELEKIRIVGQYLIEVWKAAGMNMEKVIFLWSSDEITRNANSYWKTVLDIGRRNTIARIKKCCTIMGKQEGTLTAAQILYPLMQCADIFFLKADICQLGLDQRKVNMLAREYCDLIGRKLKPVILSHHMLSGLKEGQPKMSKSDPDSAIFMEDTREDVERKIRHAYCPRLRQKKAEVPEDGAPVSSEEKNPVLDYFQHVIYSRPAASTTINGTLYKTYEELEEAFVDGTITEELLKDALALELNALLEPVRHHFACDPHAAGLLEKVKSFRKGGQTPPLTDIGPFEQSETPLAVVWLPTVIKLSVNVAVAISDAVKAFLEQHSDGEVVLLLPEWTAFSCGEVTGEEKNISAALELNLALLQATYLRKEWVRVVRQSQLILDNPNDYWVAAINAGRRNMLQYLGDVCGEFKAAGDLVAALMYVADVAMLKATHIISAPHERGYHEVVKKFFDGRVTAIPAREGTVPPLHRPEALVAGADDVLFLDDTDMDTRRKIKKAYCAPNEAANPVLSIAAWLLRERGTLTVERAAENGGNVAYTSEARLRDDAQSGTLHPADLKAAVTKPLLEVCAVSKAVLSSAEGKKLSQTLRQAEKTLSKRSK
The assay is described as follows: Trypanosoma cruzi tyrosyl tRNA synthetase (TcYRS) _High Tyrosine SOP. Also: in the data most compounds retested in dose-response had high values. Conditions: 30 µM. In kind it is functional.

The target in assay [10] is T4, Tyrosyl-tRNA synthetase, putative (Trypanosoma cruzi (strain CL Brener)). The assay is described as follows: Trypanosoma cruzi tyrosyl tRNA synthetase (TcYRS) SOP. In kind it is functional. Conditions: 30 µM.
For assay [11], the target named is Chromo domain-containing protein 1 (Saccharomyces cerevisiae (strain ATCC 204508 / S288c) (Baker's yeast)) (UniProt P32657). Nature of the assay: ScCHD-1 Enzyme Inhibition Assay. Also: in the data most compounds retested in dose-response had high values. The assay is classed as functional. Conditions: 30 µM.
Chain of Chromo domain-containing protein 1 (Saccharomyces cerevisiae (strain ATCC 204508 / S288c) (Baker's yeast)) (P32657 whole entry, the tested form may be a part): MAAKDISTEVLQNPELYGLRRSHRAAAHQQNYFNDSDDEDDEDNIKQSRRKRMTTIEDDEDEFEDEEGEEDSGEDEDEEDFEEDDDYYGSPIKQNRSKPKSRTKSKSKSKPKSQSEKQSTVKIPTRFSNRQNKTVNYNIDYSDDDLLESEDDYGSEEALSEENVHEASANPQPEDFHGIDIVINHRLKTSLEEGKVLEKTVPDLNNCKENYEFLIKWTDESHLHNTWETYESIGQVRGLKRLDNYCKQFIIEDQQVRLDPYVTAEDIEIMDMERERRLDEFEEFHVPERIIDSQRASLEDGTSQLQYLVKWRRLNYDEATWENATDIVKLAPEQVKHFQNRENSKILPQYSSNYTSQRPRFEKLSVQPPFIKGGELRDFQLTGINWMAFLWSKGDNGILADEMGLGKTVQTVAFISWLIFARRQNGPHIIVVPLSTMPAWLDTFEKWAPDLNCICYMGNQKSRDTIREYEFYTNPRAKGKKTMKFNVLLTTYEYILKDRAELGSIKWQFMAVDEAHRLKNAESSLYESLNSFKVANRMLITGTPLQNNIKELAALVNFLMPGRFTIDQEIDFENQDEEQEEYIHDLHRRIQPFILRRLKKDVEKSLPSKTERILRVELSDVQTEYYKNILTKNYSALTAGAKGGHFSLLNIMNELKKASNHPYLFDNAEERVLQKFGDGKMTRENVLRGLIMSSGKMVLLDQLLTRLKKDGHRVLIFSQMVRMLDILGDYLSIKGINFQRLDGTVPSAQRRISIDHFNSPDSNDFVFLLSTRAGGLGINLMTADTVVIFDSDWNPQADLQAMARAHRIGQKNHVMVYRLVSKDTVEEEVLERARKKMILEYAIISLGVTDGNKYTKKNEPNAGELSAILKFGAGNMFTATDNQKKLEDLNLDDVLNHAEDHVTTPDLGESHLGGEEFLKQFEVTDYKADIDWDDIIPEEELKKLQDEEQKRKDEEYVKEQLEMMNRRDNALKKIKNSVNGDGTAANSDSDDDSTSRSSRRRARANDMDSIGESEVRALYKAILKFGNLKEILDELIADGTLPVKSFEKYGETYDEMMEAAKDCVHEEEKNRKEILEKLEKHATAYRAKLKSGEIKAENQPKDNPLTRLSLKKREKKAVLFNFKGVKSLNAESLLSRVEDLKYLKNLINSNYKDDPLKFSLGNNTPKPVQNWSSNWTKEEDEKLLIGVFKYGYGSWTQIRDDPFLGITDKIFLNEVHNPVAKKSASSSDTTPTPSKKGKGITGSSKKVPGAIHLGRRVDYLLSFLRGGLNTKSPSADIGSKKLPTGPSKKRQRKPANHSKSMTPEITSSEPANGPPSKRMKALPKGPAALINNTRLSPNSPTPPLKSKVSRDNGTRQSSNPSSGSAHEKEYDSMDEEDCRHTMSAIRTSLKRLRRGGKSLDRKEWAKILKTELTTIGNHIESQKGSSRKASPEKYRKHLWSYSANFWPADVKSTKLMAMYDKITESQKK

With `COc1ccc(NC(=O)N2CCCC2c2ccco2)cc1OC` (stereo unspecified), the Percent Effect in assay [1] was 0.301%; in assay [2] it was 13%; in [3] it was 7.21%; in assay [4], -3.22%; in assay [5] it was -4.24%; in assay [6] it was -0.645%. For the same molecule, the Percent Effect in assay [7] was 9.57%; in [8], 19.6%; in assay [9], -5.29%; in [10], 14.1%; in assay [11], -9.73%.
On to `Cc1nccc(CNC(=O)NCCOc2ccc(F)c(F)c2)n1`, for which the Percent Effect in assay [1] is -4.87%; in assay [2], 0%; in [3], -0.557%; in assay [4] it was 27.5%; in assay [5] it was 4.25%; in assay [6], -1.43%. In addition, the Percent Effect was 14.8% in assay [7]; 8.46% in [8]; 4.76% in [9]; 9.76% in assay [10]; -9.47% in [11].
For the molecule `CC(=O)Nc1nc(C(=O)NCc2ccc(N3CCCCCC3)nc2)cs1`, the Percent Effect in [1] was -1.32%; in [2] it was 24.1%; in assay [3], 5.19%; in assay [4] it was -5.11%; in assay [5], -1.13%; in [6], -4.09%. In addition, the Percent Effect in assay [7] is 20.6%; in [8], 29.2%; in [9] it was 4.17%; in [10], 22.8%; in [11] it was -18.9%.
Take `CCOc1cccc(NS(=O)(=O)c2cc(C)c(C(=O)O)s2)c1`: the Percent Effect is -6.74% in [1]; 8.11% in assay [2]; -13.3% in assay [3]; 45.6% in [4]; 7.72% in [5]; 19.1% in assay [6]. Besides, the Percent Effect in assay [7] was 6.27%; in [8] it was -0.127%; in [9], -10.8%; in assay [10], -3.7%; in [11], -13.9%.
Consider `O=C(CCN1CCCC1c1cccs1)N1CCc2sccc2C1` (stereo unspecified), for which the Percent Effect in [1] was 0.699%; in assay [2] it was -29.7%; in [3] it was -9.71%; in assay [4], 3.83%; in assay [5] it was -1.6%; in assay [6], -18%. Besides, the Percent Effect is 3.96% in assay [7]; 5.67% in assay [8]; 3.45% in [9]; -11.1% in [10]; 2.06% in assay [11].
For `Cc1ccc(S(=O)(=O)Nc2ccc(=O)n(C)c2)cc1`, the Percent Effect was -2.01% in assay [1]; 20.2% in assay [2]; -48.5% in [3]; -4.13% in [4]; 2.55% in assay [5]; 4.18% in assay [6]. Besides, the Percent Effect is 17.1% in [7]; 36% in [8]; 6.4% in [9]; 13.9% in assay [10]; -4.02% in [11].
Regarding `CCCn1nc(C2CCNCC2)n(Cc2ccccc2)c1=O`, the Percent Effect was -2.26% in assay [1]; 13.5% in assay [2]; -3.97% in [3]; 17% in [4]; 7.34% in assay [5]; -5.71% in assay [6]. Further, the Percent Effect in [7] is 10.2%; in assay [8] it was 0.924%; in assay [9] it was 5.82%; in [10], 14.6%; in [11], -1.76%.
`Cc1cc(C)c(CNC(=O)N2CCCC2c2ccccc2)c(=O)[nH]1` (stereo unspecified): the Percent Effect was -1.29% in assay [1]; -77.2% in assay [2]; 4.12% in assay [3]; 3.59% in [4]; 3.59% in assay [5]; 3.23% in [6]. Moreover, the Percent Effect was 19.4% in assay [7]; -0.586% in assay [8]; 3.12% in [9]; 17.7% in assay [10]; -23.8% in assay [11].
With `COCCCN(CCOC)C(=O)Nc1ccc(C)cc1C`, the Percent Effect in [1] was -4.88%; in [2], -7.89%; in [3] it was -30.8%; in [4], -2.12%; in [5] it was -2.63%; in assay [6] it was 3.55%. Besides, the Percent Effect in [7] was 2.01%; in assay [8], -18.5%; in [9] it was -2.13%; in assay [10], -2.6%; in assay [11], 6.01%.
For `O=C(c1cccnc1)N1CCC2(CC1)CCN(c1ccsc1)C2=O`, the Percent Effect in [1] is -4.05%; in assay [2], -2.6%; in assay [3], 1.54%; in assay [4], -7.82%; in assay [5], -1.28%; in assay [6] it was -4.52%. Besides, the Percent Effect in [7] is 12%; in assay [8], -7.6%; in [9], -5.29%; in [10], -6.41%; in [11], 0.0389%.
Consider `Cc1ccc(-c2ncc(C(=O)NCCS(N)(=O)=O)s2)c(C)c1`, for which the Percent Effect was -7.16% in assay [1]; 5.41% in assay [2]; -2.36% in [3]; 0.84% in assay [4]; -5% in assay [5]; -3.61% in [6]. In addition, the Percent Effect in assay [7] was 9.55%; in assay [8], 21.4%; in [9], 0.493%; in assay [10] it was -1.24%; in [11] it was -4.18%.
